Screening data from PubChem BioAssay.
Sampled rows, rich in hits. Any-hit rate of the full collection: about 8%.
MCF10A rereplic: inducers of DNA re-replication in MCF 10A breast cells | MCF 10A DNA re-replication, Hoechst nuclear intensity, 48 h | Potency, µM (titrated, usually from 46.1 µM), usual class: activators | 2.9% of 350,000 active; note: nearly all actives have a fitted effect of over 50% in size
SW480 rerep: induces DNA re-replication in SW480 colon adenocarcinoma cells | Potency, µM (titrated, usually from 46.1 µM), usual class: activators | SW480 DNA re-replication, Hoechst DNA content imaging, 48 h | AID 624297 | 1.8% of 340,000 active; note: nearly all actives have a fitted effect of over 55% in size
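Per well, 250 cells were exposed to pinned compound for 48 hr. Nuclear DNA was visualised with Hoechst (40 min, 37 C) and total object intensity recorded by fluorescence scanning.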
HT1080 IDH1KD tx: toxicity to HT-1080 IDH1 knockdown cells (counter line). HT-1080 IDH1 knockdown viability, ATP luminescence, 48 h. Potency, µM (titrated, usually from 46.1 µM), usual class: cytotoxic. 2% of 360,000 active
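After a 2 h attachment period, IDH1KD HT-1080 cells took pin-transferred compound for 48 h at 37 °C; ATP-based luminescence after 10 min room-temperature reagent incubation reported viability.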
HT1080NT lethal: kills 2HG-producing HT-1080-NT fibrosarcoma cells; HT-1080-NT fibrosarcoma viability, CellTiter-Glo ATP luminescence, 48 h; Potency, µM (highest dose often 46.1 µM), hits mostly cytotoxic; 1.6% of 360,000 active;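 note: NT is the 2HG producing partner of a matched IDH1 knockdown line; nearly all actives have a fitted effect of over 55% in size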
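Read-out is CellTiter-Glo luminescence after 10 minutes at room temperature, following 48 hours' compound treatment of HT-1080-NT cells (750 cells/well, RPMI, 5% FBS, 37 degrees C).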
KB-3-1 cytotox: kills parental KB-3-1 adenocarcinoma cells | Potency, µM (titrated, usually from 46.1 µM), usual class: cytotoxic | 1.4% of 400,000 active | KB-3-1 viability, CellTiter-Glo ATP luminescence, 72 h | AID 1347075; note: nearly all actives have a fitted effect of over 60% in size
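KB-3-1 parental drug-naive adenocarcinoma cells in DMEM/10% FBS, incubated 72 h at 37 C with pin-transferred compounds across a concentration series. Viability by CellTiter-Glo luminescence; concentration-response curves fitted after normalization.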
KB-V1 MDR tox: KB-V1 MDR subline cytotoxicity; Potency, µM (series often up to 46.1 µM), usual class: cytotoxic; AID 1347076; 3.4% of 400,000 active; KB-V1 MDR cells viability, CellTiter-Glo, 72 h; note: nearly all actives have a fitted effect of over 60% in size
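Following 72 h at 37 degrees C with compound, KB-V1 cell viability was read by CellTiter-Glo luminescence, medium being phenol-red-free DMEM plus 10% FBS; concentration-response parameters came from normalized, curve-fitted qHTS data.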
Large screens that a line does not name were inactive. Calls come from the whole dose curve; as a rule, active = well fitted curve in the direction sought with a large enough effect; inconclusive = small, poorly fitted or top-dose-only effect, or another doubt; inactive = no such curve, though single readings can be large; an effect the other way counts as inactive or inconclusive.

Cc1c(C(=O)NCc2n[nH]c(=S)n2-c2ccc(F)cc2)cccc1[N+](=O)[O-]	KB-V1 MDR tox inconclusive
c1ccc(-c2cc3nc(NCC4CC4)nc(NCC4CCCCC4)c3s2)cc1	HT1080 IDH1KD tx 4.6µM, HT1080NT lethal 3.3µM, KB-3-1 cytotox inconclusive, KB-V1 MDR tox inconclusive (no result: MCF10A rereplic, SW480 rerep)
CSc1ccc(CN(C)CC(=O)NC(=O)NC(C)(C)C)cc1	none
CCOC(=O)[C@]12CCCC=C1N(Cc1ccccc1)C(=O)[C@H](CC(=O)NCc1cccc(C(F)(F)F)c1)C2	HT1080 IDH1KD tx inconclusive, HT1080NT lethal 29.1µM, KB-V1 MDR tox inconclusive (no result: MCF10A rereplic, SW480 rerep)
O=C1NC(=O)C2(CCC(C3CCCCC3)CC2)N1 (configuration not stated)	KB-3-1 cytotox inconclusive, KB-V1 MDR tox 4.11µM
N#C/C(=C\c1ccccc1[N+](=O)[O-])C(=O)NCc1ccccc1	MCF10A rereplic inconclusive, SW480 rerep inconclusive
CCOC(=O)c1c(-c2ccc(OC)cc2)csc1NC(=O)CSc1ccccc1	MCF10A rereplic 7.3µM, KB-3-1 cytotox inconclusive
COC/C=C/C1=CC2=CC(=O)C(C)(OC(=O)c3cnc4ccccc4n3)C(=O)C2=CN1Cc1ccc(OC)cc1 (configuration not stated)	KB-3-1 cytotox inconclusive, KB-V1 MDR tox inconclusive
CCCc1ccc(C2C3=C(CC(C)(C)CC3=O)NC3=C2C(=O)c2ccccc23)cc1 (configuration not stated)	HT1080 IDH1KD tx inconclusive, HT1080NT lethal inconclusive, KB-3-1 cytotox inconclusive, KB-V1 MDR tox 21µM
COc1ccc(C2CC(=O)c3c(O)cc(O)cc3O2)cc1O (configuration not stated)	none
CN(C)S(=O)(=O)c1cccc(C(=O)Nc2cc(Cl)cc(Cl)c2)c1	MCF10A rereplic inconclusive, HT1080 IDH1KD tx inconclusive, HT1080NT lethal inconclusive, KB-V1 MDR tox inconclusive
CN(C)c1nc(N)nc(CSc2nnnn2-c2ccccc2)n1	none
O=C1CC(Sc2nnc(-c3ccccc3O)o2)C(=O)N1c1ccccc1 (configuration not stated)	HT1080 IDH1KD tx 4.5µM, HT1080NT lethal inconclusive
Cc1ccccc1OCCCCCn1ccnc1	KB-3-1 cytotox inconclusive
COc1cc(CNC2CCCC2)cc(Cl)c1OCc1ccccc1Cl	MCF10A rereplic 16µM, SW480 rerep inconclusive, HT1080 IDH1KD tx inconclusive, HT1080NT lethal inconclusive, KB-3-1 cytotox inconclusive, KB-V1 MDR tox 21µM
Cc1ccc(Nc2nc(N)nc(CCl)n2)cc1	MCF10A rereplic inconclusive, HT1080 IDH1KD tx 8.2µM, HT1080NT lethal 2.3µM, KB-3-1 cytotox inconclusive, KB-V1 MDR tox inconclusive
CCN(CC)CCn1c(=N)n(CC(=O)c2ccc(Br)s2)c2ccccc21	HT1080 IDH1KD tx 23µM, HT1080NT lethal 23µM, KB-3-1 cytotox inconclusive, KB-V1 MDR tox inconclusive
O=C(O)CCc1cccc2ccccc12	none (no result: MCF10A rereplic, SW480 rerep, HT1080 IDH1KD tx, HT1080NT lethal)
CCOC(=O)c1ccc(Oc2cc(C)nc(SC)n2)cc1	MCF10A rereplic 1.8µM, SW480 rerep 6.5µM, HT1080 IDH1KD tx 15µM, HT1080NT lethal 16µM, KB-3-1 cytotox 9.2µM, KB-V1 MDR tox 9.2µM
CN1CCN(C(=O)c2ccc3c(c2)N(C)C(=O)/C(=C/c2cccc(Cl)c2)S3)CC1	MCF10A rereplic 13µM
CCCOc1cc(C)c(S(=O)(=O)N2CCOCC2)cc1C	none (no result: HT1080 IDH1KD tx, HT1080NT lethal, KB-3-1 cytotox, KB-V1 MDR tox)
CCCCCCCC(=O)N/N=C(\C)c1ccc(O)cc1O	HT1080 IDH1KD tx inconclusive, HT1080NT lethal inconclusive, KB-3-1 cytotox inconclusive
COc1cc(-c2nnc(NC(=O)CCS(=O)(=O)c3ccc(F)cc3)o2)cc(OC)c1OC	MCF10A rereplic 16µM, HT1080 IDH1KD tx inconclusive
CNC(=O)CCC(=O)Nc1ccc(C)cc1	none
Cc1ccc(S(=O)(=O)N/N=C/c2ccc(O)c(O)c2)cc1[N+](=O)[O-]	SW480 rerep 20.6µM, KB-V1 MDR tox inconclusive
CCOC(=O)[C@@H]1[C@H]2COc3cc(OC)ccc3[C@H]2N2C(=O)N(c3cccc(C)c3)C(=O)[C@]12C	none
